High-throughput results from PubChem BioAssay.
An excerpt weighted towards active compounds, which were near 2.8% of everything screened.
PI5P4K alpha inh = inhibitors of human PI5P4K alpha | P48426 | PI5P4Kalpha enzyme, ADP-Glo luminescence, 60 min; stronger effect = lower value | max response, % | 330,000 tested, 1.2% active; active = max response of -50% or lower; inconclusive = between -30% and -50%; inactive = -30% or higher; also: value at the top dose of about 77 µM; % is scaled to controls: 0 for no effect and ±100 for the full control effect
Target sequence (P48426 whole entry, looked up): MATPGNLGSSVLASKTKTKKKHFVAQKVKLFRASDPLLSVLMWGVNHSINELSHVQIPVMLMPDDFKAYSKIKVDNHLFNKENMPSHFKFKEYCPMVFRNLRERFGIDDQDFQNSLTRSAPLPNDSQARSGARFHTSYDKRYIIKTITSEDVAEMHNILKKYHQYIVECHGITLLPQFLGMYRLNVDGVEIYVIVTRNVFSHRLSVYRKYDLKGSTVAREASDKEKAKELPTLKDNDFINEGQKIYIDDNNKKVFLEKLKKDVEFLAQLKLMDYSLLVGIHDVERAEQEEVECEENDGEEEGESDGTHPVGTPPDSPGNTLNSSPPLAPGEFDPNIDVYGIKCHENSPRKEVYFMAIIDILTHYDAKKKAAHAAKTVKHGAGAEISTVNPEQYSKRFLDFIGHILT
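Luminescence from ADP-Glo served as readout of PI5P4Kalpha activity in a qHTS format. Reaction: enzyme, substrate, compound, ATP at 5 microM final, 60 min at RT.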
Pol kappa inh = inhibitors of human DNA polymerase kappa; Q9UBT6; purified Pol kappa, fluorescent DNA synthesis assay, 10 min; Potency, µM (doses to about 107 µM), without a hit: at the top dose activity, negative = inhibition, most hits filed as inhibitors; 400,000 tested, 0.53% active; AID 588579; also: potency is read from the fitted curve at half-maximal effect; % is scaled to controls: 0 for no effect and ±100 for the full control effect
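First, compounds were pin-transferred onto 10 nM Pol kappa. After 15 min at room temperature, substrate was added to 50 nM final. Fluorescence was then measured kinetically at 0 and 10 min.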
Pol beta inh = inhibitors of human DNA polymerase beta; 340,000 tested, 1.3% active; Potency, µM (series often up to 114 µM), without a hit: at the top dose activity change, negative = inhibition, most hits filed as inhibitors; P06746; Pol beta primer extension/strand displacement, fluorescence kinetic; also: potency is read from the fitted curve at half-maximal effect; % is scaled to controls: 0 for no effect and ±100 for the full control effect
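Values derive from four-parameter Hill fits of normalized kinetic data: reads at 0 and 10 min following addition of 50 nM substrate to 10 nM Pol beta preincubated 15 min with compound.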
Pol iota inh = inhibitors of human DNA polymerase iota | Q9UNA4 | Potency, µM (doses to about 115 µM), inactives show at the top dose activity, negative = inhibition, actives largely listed as inhibitors | Pol iota fluorescent replication assay, 10 min | 390,000 tested, 1% active; also: potency is read from the fitted curve at half-maximal effect
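Fluorescent replication assay read twice, at 0 min and 10 min after adding 50 nM (final) substrate. Enzyme (10 nM) and compounds were first incubated 15 min at room temperature; enzyme-free buffer wells were negative controls.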
POLH inh = DNA polymerase eta (human) inhibition; recombinant Pol eta, fluorescent DNA replication assay; Potency, µM (titrated, usually from 114 µM), for the others: at the highest dose activity change, negative = inhibition, actives largely listed as inhibitors; 390,000 tested, 1.2% active; also: potency is read from the fitted curve at half-maximal effect; % is scaled to controls: 0 for no effect and ±100 for the full control effect
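Pol eta at 10 nM preincubated with compounds 15 min at room temperature; reaction started with fluorescent substrate (50 nM final) and read kinetically at 0 and 10 min.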
WRN inhibitor = WRN helicase (human) inhibition. Q14191. 360,000 tested, 0.46% active. WRN helicase unwinding, fluorescent forked duplex, kinetic. Potency, µM (doses to about 114 µM), inactives show top-dose activity change, negative = inhibition, hits mostly inhibitors; also: potency is read from the fitted curve at half-maximal effect; % is scaled to controls: 0 for no effect and ±100 for the full control effect; nearly all actives have a fitted effect of over 55% in size
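Enzyme (20 nM final) and test compound sit together 15 min at room temperature before substrate addition. Substrate is a single-forked duplex oligonucleotide (100 nM) labelled with fluorophore and quencher, with 2 mM ATP; helicase unwinding raises red fluorescence, read kinetically.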
* marks the source's active call; other numbers are inactive results; u = inconclusive; x = no result shown; ! = repeats disagree; [ ] = dose if it differs, or a comment. Unless noted, calls follow the shape of the dose curve; as a rule, active = well fitted curve in the direction sought with a large enough effect; inconclusive = small, poorly fitted or top-dose-only effect, or another doubt; inactive = no such curve, though single readings can be large; an effect the other way counts as inactive or inconclusive.

SMILES	PI5P4K alpha inh	Pol kappa inh	Pol beta inh	Pol iota inh	POLH inh	WRN inhibitor
Cn1cc(/C=C2\C(=O)NC(=O)N(c3ccccc3)C2=O)c2ccccc21	3	-19%	-7%	u	25µM*	-12%[11.6 µM]
O=c1[nH]c(=S)n(CCC2=CCCCC2)c(O)c1C=NCc1cccnc1	x	x	24%	x	x	x
Cc1cccc(NC(=O)c2cc3c(=O)n4ccccc4nc3n2C)c1C	x	-12%	u	-11%	-14%	x
CC1CCN(C(CC(=O)c2ccccc2)C(=O)c2ccccc2)CC1 (configuration not stated)	u	-5%	x	u	-16%	7.9µM*
COc1cc(/C=C/[N+](=O)[O-])ccc1O	-20	-43%	2%	32µM*	5%	-7%
Cc1cc(C=C2C(=O)N(C)C(=O)N(C)C2=O)c(C)n1-c1ccccc1	-4	-7%[60.1 µM]	3%	-1%	12%	1%
COc1ccc(OC)c(N=Cc2c(O)[nH]c(=O)[nH]c2=O)c1	-56*	-11%	38%	13%	-2%	-9%
O=C1NC(=O)N(Cc2ccccc2)C(=O)/C1=C/N1CCCc2ccccc21	-23	-66%	-8%	u	-11%	-20%
CC(=O)Nc1ccc(OC(=O)N2CCN(/[N+]([O-])=N/Oc3ccc([N+](=O)[O-])cc3[N+](=O)[O-])CC2)cc1	x	5%	x	u	x	x
CC(C)(C)[C@]1(O)C[C@@H]2OC(=O)CC23C(=O)O[C@@H]2OC(=O)[C@H](O)C231 (some centres not stated)	x	-8%[60.1 µM]	x	x	x	x
O=C1C=CC(=O)C=C1	-9	-6%[60.1 µM]	u	u	u	6%
O=C(O)c1ccc(-n2c(O)c(/C=C3\C=Nc4ccccc43)c(=O)[nH]c2=O)cc1	u	-5%	-13%	u	50µM*	-11%[11.6 µM]
COc1ccc2cc1Oc1ccc(cc1)C[C@H]1c3cc(c(OC)cc3CCN1C)Oc1c(OC)c(OC)cc3c1[C@H](C2)N(C)CC3	-18	-43%	-1%	-58%	-12%	4%
CCn1c(N)c(C(=O)NC)sc1=S	-59*	6%	0%	u	-4%	56µM*
O=C(Nc1ccc(Br)cc1C(=O)O)c1ccc2c(c1)C(=O)N(Cc1ccccc1)C2=O	-74*	-7%	15%	72%	28µM*	u
Cc1cc(O)c2c(c1)C(=O)C13C(=C2O)C(=O)[C@H]2[C@@H](O)[C@@H]1[C@H]1[C@H](O)[C@@H]3C(=O)C3=C(O)c4c(O)cc(C)cc4C(=O)C312 (some centres not stated)	-53*	u	x	69%	u	u
CNc1ccc2oc(C[C@@H]3OC4(CC[C@@H]3C)O[C@H]([C@@H](C)C(=O)c3ccc[nH]3)[C@H](C)C[C@H]4C)nc2c1C(=O)O (some centres not stated)	x	-3%[19.4 µM]	x	x	x	x
[Hg+][c]1ccccc1	x	2%[19.4 µM]	x	14µM*	x	x
O=C1NC(=O)C(Sc2ccccc2[N+](=O)[O-])C(=O)N1	-54*	-13%	-20%	10µM*	-21%	u
CCN1C(=O)NC(=O)/C(=C/c2cc(C)n(-c3sc(C)c(C)c3C#N)c2C)C1=O	u	-1%	14%	-17%	u	u
CCC1(CC)CCNC1=O	x	10%[60.1 µM]	x	x	x	x
O=C1C=CC(=O)C(Cl)=C1	x	16µM*	x	x	x	x
C=CCn1c(O)c(/C(C)=N/NC(=S)Nc2ccccc2)c(=O)[nH]c1=O	-64*	-19%	6%	u	-2%	-29%
COP(=S)(OC)Oc1ccc(Sc2ccc(OP(=S)(OC)OC)cc2)cc1	-64*	-7%	x	-15%	-12%	-11%
COC(=O)Cn1cc(/C=C2\C(=O)NC(=O)N(c3ccccc3)C2=O)c2ccccc21	-9	-3%	5%	u	-3%	-5%[57.1 µM]
SMILES	PI5P4K alpha inh	Pol kappa inh	Pol beta inh	Pol iota inh	POLH inh	WRN inhibitor
CCC1C(=O)OC[C@H]1Cc1cncn1C (some centres not stated)	x	-8%[60.1 µM]	x	x	x	x
O=c1[nH]c(=O)n(Cc2ccccc2Cl)c(O)c1/C=C1/C=CC=N1	u	u	u	45µM*	u	-18%
C=CCN1C(=O)NC(=O)/C(=C/c2ccc(OC)c(COc3ccc(NC(C)=O)cc3)c2)C1=O	-66*	11%	20%	5%	u	45µM*
Cc1ccc2c(c1)N(N=O)CCC2	0	-2%	3%	27%	89µM*	-31%[57.1 µM]
COc1ccc2c(c1OC)CN(C)CCc1cc3c(cc1C(=O)C2)OCO3	-6	-16%	-17%	126%	-4%	-3%
CCOc1ccccc1NC(=O)NCc1ccc2c(c1)CCN2C(=O)c1ccccc1	x	-21%[60.1 µM]	2%	u	-11%	x
CCC(C)n1c(=O)[nH]c(C)c(Br)c1=O (configuration not stated)	x	12%[60.1 µM]	x	x	x	x
Cc1o[nH]c(=O)c1CC(N)C(=O)O (configuration not stated)	x	2%[60.1 µM]	-3%[57.1 µM]	-10%[58.9 µM]	1%[57.1 µM]	x
O=C1CCC2(O)C3Cc4ccc(O)c5c4C2(CCN3Cc2ccoc2)C1O5 (configuration not stated)	14	x	x	x	28µM*	-21%
CCN(CC)CCN=Cc1c(O)n(CCc2ccccc2)c(=O)[nH]c1=O	-22	0%	3%	u	-1%	16%
COc1cccc(-c2nc3c(C#N)c[nH]n3c2NC2CCCCC2)c1OC	x	0%	-4%	33%	-7%	x
COc1ccc(CCNCC2CCCO2)cc1 (configuration not stated)	0	-2%	38%	10%	-4%	2%
O=c1[nH]c(=O)n(-c2cccc(F)c2)c(O)c1/C=C1\C=Nc2ccccc21	-26	-10%	2%	14µM*	-25%	-18%
CN(C)c1c([N+](=O)[O-])cc(N2C(=O)C=CC2=O)cc1[N+](=O)[O-]	-86*	-37%	x	u	-17%	35µM*
COc1ccc2c(c1O)-c1cc(O)cc3c1[C@@H](C2)N(C)CC3	x	-3%[19.4 µM]	x	x	x	x
COc1cc2c(cc1OC)-c1c(OC)c(OC)cc3c1C(C2)N(C)CC3 (configuration not stated)	4	-22%	-2%	11µM*	-24%	0%
CCN1C[C@@]2(COC)CCC(OC)[C@]34C5C[C@]6(O)[C@@H](OC)C[C@](OC(C)=O)(C([C@H](OC)C23)[C@H]14)C5[C@H]6OC(=O)c1ccc(OC)cc1 (some centres not stated)	x	15%[60.1 µM]	x	x	x	x
Nc1ccccc1N=Cc1c(O)n(CCC2=CCCCC2)c(=O)[nH]c1=O	1	-25%	u	14%	u	-12%
CCN1C(=O)C(=Cc2ccc(C)s2)C(=O)N(CC)C1=S	-69*	-13%	u	0%	25µM*	u
COc1ccc(/C=C2/C(=O)NC(=O)N(Cc3ccco3)C2=O)cc1	x	x	10µM*	x	x	x
O=c1[nH]c(=O)n([C@H]2C[C@H](O)[C@@H](CO)O2)cc1/C=C/Br	x	-1%[19.4 µM]	12%[57.1 µM]	u	-2%[57.1 µM]	x
